The text below walks through data of the supplement of paper PMC12632987.

Whole data set: some 1,800 sequences, median “median log2 fold change of GCK-ALFA target abundance (FLAG IP / Myc IP barcode read proportion)” near 0.14, cut for the lowest 2% near -0.84. Many of the other results were omitted from the sample, so the lowest values are more common in it than they were.

The labels stand for the following.
B1: traf2_out_11_169_882 (protein)
chain: EEKEKNRKFNDFALELNDKAKKELLAFAEELAKKLGLDVAEVKAIFEANKNSSLSALAAALIEYFRSKGHEDAAAAVLAKYEELQEKINKEGTKKLKELE
B2: traf2_out_17_178_1712 (protein)
chain: SKEEARKEISAATDEMIDLAEAAATRLLEIARKEGSLSPEELAELERARRLGSARTTLALMERAIPKSKSAEEVQAILDEFRKRYAELSKKIAEALEKYE
B3: traf2_out_20_38_2005 (protein)
chain: SEEEEEERRLKIIIEAANEELDRWEKEIEELKAEGKTVEEIAERAKEEVRRLLTAAGLEEEAEELIAEIDLVLDSPDALDAIARILARAKALVVQKELNK
B4: traf2_out_20_3_2071 (protein)
chain: KELEEEAERELERALELLKRAAELADEETAKRLEELIKRLKASRELSVDDRLVVVSEVRREVLELAEEAKAAGKEELAKELEEAAEALNRAAQLLYDILQ
B5: traf2_out_13_95_1038 (protein)
chain: SKELAEKIMEIADEMEERSLALLEAAKEELADDPEAVAVLTEAKRLAETKGISEALHLLREASAANPEHAARFDALIEELEAIRREAGRKVAKLIKEEEE
B6: traf2_out_15_48_1367 (protein)
chain: DAAAYRAAMNAAADRIIATKDEVKKEVKELAKVASPEVKKKLNEVAKLIEAGAGSQEIIAALKEAAKVASPELKAKLEELAERLRAARREASAIAAAMAK
B7: traf2_out_13_95_1077 (protein)
chain: SKETNEKIMEIADEMLDKVNEVLEELAEKVKDDPEMKAKVEEALHLATHRGINEAIHLLKKLAEENEEYKELLEEAIKKLEEIKEKAGKEVAKLLKEEEE
B8: traf2_out_13_95_1157 (protein)
chain: SAELAKKIMEIADEMLDRSLAVLDALLAKAKAAGKLEAEVAEARHLAETRSINEAIAKLRELAKAHPEFKAELDAAIAELEALRREAGRKVAELIKEEEE
B9: traf2_out_17_162_1548 (protein)
chain: GELEERLKELEEELEELERRAEELESLLPELPKLSKEELTDLLVEASEARRRARRLAEEIEKLKEEIGEERAEELRERAEEIAERLQRIANAIYKELEKK
B10: traf2_out_17_162_1490 (protein)
chain: EELEERLRELERRLEELERRLKELEEKLKNIDKLSKEELTDLLVEASEAKREARRLAEELRELRERTGREELEELIRRAEEIAERLQRIANIIYKELEKK
B11: traf2_out_17_162_1532 (protein)
chain: SELEERLRELEEELRELEKRLEELEKELENLENMSKEELSDLLVEASEARRRALELAEELRELRSEIGEERAEELIRRAEEIAERLQRIANKIYEELEKK
B12: traf2_out_18_3_1898 (protein)
chain: SEEKLKEISEKIDEIIDEVTAKAREVLDWLEKNKPEVKERIAALRADLEAGAGPFGILRELARLAKEAGEEEKAKEIEEFLKEKSKELQELVDEYLELRA
B13: traf2_out_13_95_1133 (protein)
chain: SAETAKKIMEIADKMLDEVEKILEELLKIFEKKGIGVEEIKEALYLARHQSINEAIAKLEELSKKYPEFKEELDKAIEEIKALREKAGKEVAEILKKEKE
B14: traf2_out_1_27_1000 (protein)
chain: STEEERELLRRANREIGRASPEEQVEIIKRTLREALERGIDSPEHIAVVLILMLGDEETRERAIEAAREVLREAGISEEAIERMERRVRSGWERLDRLLA
B15: traf2_out_11_169_815 (protein)
chain: EEAEKNRKINDFALELNDEAKKKLLEHAKKLAKEAGLDVEEVEKIFEENKNKSLSAVAAALIKYFRSKGKEEEAEAVLKKYEELKEEINKKVTEKIKELE
B16: traf2_out_13_95_1055 (protein)
chain: SAETAAKINEIADEALERALALLRAAQEEVADDPAASAVLAEALRLAETRGISEAIHLLREAQAADPAHAERFAALIEELEAIRREAGRRVAEVLKEEKE
B17: traf2_out_18_64_1955 (protein)
chain: SELDEEIDRLVDEMDERRRLRLALARALQARAAADPAWQPLLDYFHAHVNDIGAAGARRMLALLAAGAPPAELRAVMEEDLGEGRELQRRLAELLEKREK
B18: traf2_out_18_117_1787 (protein)
chain: MEREEIIERLKEIAEETGRAASELGKLVLEKWEELTPEEKSEAFDVLADLSEVRREAQLLIIEIEEKNLPIEEAKKRLEELEKRAEEALKRAEEKIKRIK
B19: traf2_out_17_178_1705 (protein)
chain: SKEEARKKISEATDKMIDLAQEAAERLLEIAEREGSLSPEELAELRRARRLGSARTTLALMRRAIPRSRSAEEVRRLVEEFEKEYRELSKIIAEELKKYE
B20: traf2_out_13_95_1155 (protein)
chain: SKELAEKIMEIADRMLDEALAVLDELLAAAKAAGKLEEEVARARHLAEHHSINEAIALLRELAKAHPEFKEELDAAIARLEALRREAGREVAELIKKEKE
B21: traf2_out_13_95_1102 (protein)
chain: SRELAEEIMKIADEMIDKANEILEELLKIAKEKGVAEEEVKEALYLAEHRSIREAIHKLKELAKEYPELKEEFEEAIEKLEKLIEEAGKKVAELIKEEKE
B22: traf2_out_6_166_2459 (protein)
chain: ESETLKEIREIIKELSKYSTEIIVKAFDEVAKKVDEESARILRQLKSAVEQAEKLGLDVETALTATVLGLITLGVPEETLLKLLKEVLKEAKKIAEEKEK
B23: traf2_out_13_95_1054 (protein)
chain: SAETAEKINEIADEALEEALALLEEARAEVADDPEASAVLDEALRLAETKGISEAIHLLEEARAADPAHAERFAALIERLRAIRREAGRKVAEVLKEAEE
B24: traf2_out_14_166_1277 (protein)
chain: MTPEEIERIRKIVDELEPLTDAAVARARAILDKVRDKLSPEDLARVEALLALAARNIGSSAINALREIAKIYKKAGLDEAAAAMQALADELEEKLKKLNK
B25: traf2_out_6_156_2405 (protein)
chain: MLEEIEEETLKEIEELIKELAAASEEKKIAYISKIAGTFYRGLQRARAAGASVEELEAFGKRVLEKTKELLDEEGLPQDVKDLILSSLNAVFDVALAEAR

For the assay, the target named is T1, TRAF2, Q12933.
T1 chain: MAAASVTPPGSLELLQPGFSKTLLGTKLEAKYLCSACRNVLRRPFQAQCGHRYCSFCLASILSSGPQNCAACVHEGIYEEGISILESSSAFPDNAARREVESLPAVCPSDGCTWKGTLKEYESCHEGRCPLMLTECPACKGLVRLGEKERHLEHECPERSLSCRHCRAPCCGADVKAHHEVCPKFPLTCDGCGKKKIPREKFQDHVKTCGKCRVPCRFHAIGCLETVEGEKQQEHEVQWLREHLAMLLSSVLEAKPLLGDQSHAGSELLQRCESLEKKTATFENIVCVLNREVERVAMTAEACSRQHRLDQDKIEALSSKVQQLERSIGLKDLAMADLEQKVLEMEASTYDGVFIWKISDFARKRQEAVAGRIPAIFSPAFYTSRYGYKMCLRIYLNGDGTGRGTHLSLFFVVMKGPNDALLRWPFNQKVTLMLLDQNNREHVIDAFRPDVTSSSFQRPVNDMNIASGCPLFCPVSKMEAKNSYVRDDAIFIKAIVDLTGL
The assay can be described thus: median log2 fold change of GCK-ALFA target abundance (FLAG IP / Myc IP barcode read proportion) (log2 ratio); each designed protein is fused to an ALFA-tag nanobody in HEK293 cells to bring the named protein to FLAG-tagged glucokinase (GCK); Myc marks an untargeted standard; higher = target protein stabilised (more abundant). The note with it: target protein: 3xFLAG-MCP-GCK-ALFA reporter; HEK293 landing pad (RPLP). A digest of the protocol:
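An ALFA-nanobody-fused binder library was recombined into HEK293 landing-pad cells and induced with 2 μg mL^−1 doxycycline. Cells were transfected with a plasmid expressing a FLAG-tagged target and a Myc-tagged standard. After 48 h, lysates underwent anti-FLAG and anti-Myc immunoprecipitation, and circular RNA barcodes were reverse transcribed, amplified and sequenced. Target abundance is the per-binder median log2 ratio of FLAG to Myc barcode read proportions. Barcodes needed ≥10^−7 proportion in both replicates, binders ≥3 barcodes per replicate, and a 10^−6 pseudocount was added; the two replicates were pooled.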
On to B1, for which the “median log2 fold change” value stood at 0.444. B2: the “median log2 fold change” value was found to be 0.217. In the case of B3, the “median log2 fold change” value is -1.09. B4: the “median log2 fold change” value was found to be 0.112. On to B5, for which the “median log2 fold change” value was -0.177. For B6, the “median log2 fold change” value was -0.184.

Turning to B7, the “median log2 fold change” value is -0.0213. In the case of B8, the “median log2 fold change” value is -0.558. On to B9, for which the “median log2 fold change” value worked out at 0.22. As to B10, the “median log2 fold change” value is -1.17. For the molecule B11, the “median log2 fold change” value came to 0.0409. Take B12: the “median log2 fold change” value was -0.192. Take B13: the “median log2 fold change” value was -0.0113. On to B14, for which the “median log2 fold change” value stood at 0.155. B15: the “median log2 fold change” value came out at 0.235. Regarding B16, the “median log2 fold change” value was found to be 0.257. In the case of B17, the “median log2 fold change” value is 0.163. Then B18, with 0.101.

Take B19: the “median log2 fold change” value is -0.521.

For the molecule B20, the “median log2 fold change” value was -0.372. On to B21, for which the “median log2 fold change” value was -0.486. With B22, the “median log2 fold change” value worked out at 0.077. As to B23, the “median log2 fold change” value is 0.213. Take B24: the “median log2 fold change” value was 0.354. Regarding B25, the “median log2 fold change” value was determined as 0.151.
